Our source for the Potency and outcome values is PubChem BioAssay (Tox21).

Records with an inconclusive call do not appear. Unmarked numbers belong to inactive results. Calls of active or inactive are those of the source. Unless noted, calls follow the shape of the dose curve; as a rule, active = well fitted curve in the direction sought with a large enough effect in the repeat runs; inconclusive = weak or mixed curves; inactive = no such curve, though single readings can be large; an effect the other way counts as inactive or inconclusive.

A short description of assay [1]: qHTS assay to identify small molecule agonists of the vitamin D receptor (VDR) signaling pathway - cell viability counter screen (AID 743224). Also: series mostly up to about 63 µM; nearly all actives have a fitted effect of over 50% in size. The essentials:
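Viability is measured in the same wells as the VDR-bla reporter assay: after 16 h compound treatment and 2 h substrate loading, CellTiter-Glo is added and luminescence read 30 min later.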
In general terms: qHTS replaces the single test concentration by a dilution series.

Assay [2] in a line: qHTS assay to identify small molecule antagonists of the vitamin D receptor (VDR) signaling pathway - cell viability counter screen (AID 743225). Also: nearly all actives have a fitted effect of over 50% in size. The essentials:
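Same-well multiplex: following 16 h treatment of HEK 293T cells carrying a UAS-driven beta-lactamase reporter with compound and agonist (3 nM final), and a 2 h FRET substrate step, CellTiter-Glo was added and luminescence read after 30 min.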

Assay [3] can be described thus: qHTS assay to identify small molecule agonists of the NFkB signaling pathway (AID 1159509; active = well fitted curve in the direction sought with a large enough effect in the signal ratio in the repeat runs, not every such curve was filed as active; the % refers to the signal ratio; also: series mostly up to about 61 µM). The essentials: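 NFkB-bla ME-180 cells with a beta-lactamase reporter under an NF-kB response element were plated overnight, treated with compounds in DMSO for 5 hr at 37 C, then loaded with FRET substrate for 1.5 hr at room temperature.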
The nature of assay [4]: qHTS assay to identify small molecule agonists of the NFkB signaling pathway - cell viability counter screen (AID 1159515; calls by dose curve; also: series mostly up to about 61 µM; nearly all actives have a fitted effect of over 55% in size). The essentials:
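Multiplexed viability readout: after the 5 hr compound exposure and 1.5 hr FRET substrate step, CellTiter-Glo reagent went into the same NFkB-bla ME-180 wells; ATP luminescence was measured after 30 min at room temperature.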

The nature of assay [5]: qHTS assay to identify small molecule agonists of the endoplasmic reticulum stress response signaling pathway (AID 1159516; active = well fitted activation curve with a large enough effect in the signal ratio in the repeat runs, not every such curve was filed as active; the % refers to the signal ratio). The gist of the method:
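Tox21 10K library screened in quantitative HTS format on ESRE-bla HeLa cells, a beta-lactamase reporter under ER stress response element control; 5 hr treatment, FRET read.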

Assay [6] is described as follows: qHTS assay to identify small molecule antagonists of the retinoid-related orphan receptor gamma (ROR-gamma) signaling pathway - cell viability counter screen (AID 1159520). Also: nearly all actives have a fitted effect of over 50% in size. The essentials:
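Tet-on ROR gamma CHO cells (1,000/well) were plated 4 hr, given compounds in DMSO for 2 hr at 37 C, then induced with 1 uM final doxycycline for 16 hr. Viability was read as ATP by CellTiter-Glo luminescence after 30 min.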

Assay [7] concerns the target Nuclear receptor ROR-gamma (Homo sapiens) (UniProt P51449). Put plainly: qHTS assay to identify small molecule antagonists of the retinoid-related orphan receptor gamma (ROR-gamma) signaling pathway (AID 1159521; also: top concentration of the series differs between compounds; nearly all actives have a fitted effect of over 50% in size). The gist of the method: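 Inducible-expression reporter assay: doxycycline (1 uM final) switched on RORγ in CHO cells bearing a ROR response element-luciferase construct, with test compounds present from 2 h beforehand. Decreased luminescence after 16 h defined antagonist activity.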

A short description of assay [8]: qHTS assay to identify small molecule agonists of the AP-1 signaling pathway - cell viability counter screen (AID 1159525; calls by dose curve; also: nearly all actives have a fitted effect of over 55% in size). The essentials:
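ME-180 AP-1-bla, 2500 cells/well, Opti-MEM + 0.5% dialyzed FBS; overnight 37 °C; cpd 15-pt titration, 5 h 37 °C; CellTiter-Glo 30 min RT; luminescence read; normalised to TOAB and DMSO controls.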

Assay [9] in a line: qHTS assay to identify small molecule agonists of the AP-1 signaling pathway (AID 1159526; calls by dose curve).
Assay [10] addresses Retinoic acid receptor RXR-alpha (Homo sapiens) (UniProt P19793). Description: qHTS assay to identify small molecule agonists of the RXR signaling pathway (AID 1159527; calls by dose curve; also: nearly all actives have a fitted effect of over 35% in size). The gist of the method:
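Compounds in DMSO were added to RXR-alpha-UAS-bla HEK 293T cells kept in 2% charcoal-stripped serum, and incubated 16 hr at 37 C with 5% CO2. Reporter signal came from a 2 hr B/G FRET substrate step.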

Assay [11] can be described thus: qHTS assay to identify small molecule agonists of the RXR signaling pathway - cell viability counter screen (AID 1159529). The gist of the method:
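Counter screen: CellTiter-Glo luminescence. Cells: RXR-alpha-UAS-bla HEK 293T. Medium: 2% charcoal-stripped FBS. Treatment: 16 h, 37 C. Reagent incubation: 30 min, RT.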

A short description of assay [12]: qHTS assay to identify small molecule antagonists of the retinoic acid receptor (RAR) signaling pathway (AID 1159552; also: nearly all actives have a fitted effect of over 50% in size). The essentials: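 Antagonism of retinol-induced RARE reporter activity was measured in C3RL4 cells. Exposure to compounds and 1 uM final retinol lasted 6 hr at 37 C, with luminescence as endpoint.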
The nature of assay [13]: qHTS assay to identify small molecule agonists of the retinoic acid receptor (RAR) signaling pathway (AID 1159553). Also: potency is read from the fitted curve at half-maximal effect. The gist of the method:
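Agonist activity was scored in C3RL4 cells bearing a retinoic acid response element luciferase construct. Cells were treated with compounds for 6 hr at 37 C, and luciferase signal was measured as luminescence.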

Assay [14] is described as follows: qHTS assay to identify small molecule agonists of the endoplasmic reticulum stress response signaling pathway - cell viability counter screen (AID 1159517; calls by dose curve). The gist of the method: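 Luminescence readout: CellTiter-Glo, 30 min RT, same wells as the ESRE-bla reporter read. HeLa ESRE-bla, 1,500 cells/well, o/n 37 C; cpd 5 hr 37 C/5% CO2.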
A short description of assay [15]: qHTS assay to identify small molecule antagonists of the retinoid acid receptor (RAR) signaling pathway - cell viability counter screen (AID 1159551). Also: nearly all actives have a fitted effect of over 35% in size. The essentials:
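Cytotoxicity counter screen in C3RL4 cells: 6 h compound exposure with 1 uM retinol (final), viability from cellular ATP by luminescence.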

Assay [16] in a line: qHTS assay to identify small molecule antagonists of the estrogen related receptor (ERR) signaling pathway - cell viability counter screen (AID 1224818).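 Also: series mostly up to about 46 µM; viability measured after 17.5 h of compound exposure.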 The gist of the method:
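Cells carrying the ERR pathway reporter were seeded and incubated for 6 hours before compound addition. After a 17.5-hour exposure at 37 C, live-cell protease activity was measured by CellTiter-Fluor fluorescence following 30 minutes of incubation.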

Assay [17] in a line: qHTS assay to identify small molecule antagonists of the estrogen related receptor signaling pathway with the pleiotropic PPARgamma coactivator (PGC) cell viability counter screen (AID 1224822;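 also: series mostly up to about 46 µM; viability read after 17.5 h compound exposure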). The essentials:
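Seed PGC/ERR cells (2,000/well); incubate 6 h at 37 C/5% CO2; pin-transfer compounds in DMSO; incubate 17.5 h at 37 C; add CellTiter-Fluor; after 30 min read fluorescence.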

Chain of Retinoic acid receptor RXR-alpha (Homo sapiens) (P19793 whole entry, looked up): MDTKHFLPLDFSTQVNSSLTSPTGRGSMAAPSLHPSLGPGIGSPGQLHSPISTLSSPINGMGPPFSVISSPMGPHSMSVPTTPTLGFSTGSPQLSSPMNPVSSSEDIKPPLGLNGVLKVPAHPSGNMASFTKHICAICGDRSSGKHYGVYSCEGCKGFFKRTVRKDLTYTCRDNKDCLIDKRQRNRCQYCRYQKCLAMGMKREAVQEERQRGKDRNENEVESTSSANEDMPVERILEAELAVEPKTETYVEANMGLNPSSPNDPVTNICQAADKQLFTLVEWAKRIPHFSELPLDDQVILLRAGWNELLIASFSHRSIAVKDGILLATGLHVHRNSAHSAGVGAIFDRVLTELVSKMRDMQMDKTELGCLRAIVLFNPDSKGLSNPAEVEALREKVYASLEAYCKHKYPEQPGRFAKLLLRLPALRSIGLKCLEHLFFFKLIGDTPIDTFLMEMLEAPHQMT

For `c1cnc2c(n1)CCCC2`, the Potency result in assay [1], in assay [2], in [6], in assay [7], in [10] and in assay [11] was “inactive” each time. For the same compound, the Potency result in assay [12] and in assay [13] was “inactive” throughout. The compound was called inactive in [3], in assay [4], in [5], in assay [8] and in [9].

For `O=C(O)c1ccc(CO)o1`, the Potency result in [1], in [2], in assay [6], in assay [12] and in assay [13] was “inactive” in each case. Further, the result in assay [3], in assay [4], in assay [14], in assay [8] and in assay [9] was inactive.

As for `CCN(CC)CCNC(=O)c1ccc(NC(C)=O)cc1`, the Potency entry in assay [1], in [2], in assay [6], in assay [7], in assay [10] and in assay [11] was “inactive” throughout. For the same compound, the Potency entry in [15], in assay [12] and in assay [13] was “inactive” throughout. Further, the call in assay [3], in assay [4], in [8], in assay [9], in [16] and in assay [17] was inactive.

In the case of `CNC(=O)N(c1ccccc1)c1ccccc1`, the Potency result in assay [1], in assay [2], in [6], in assay [15], in assay [12] and in assay [13] was “inactive” throughout. Also, the result in assay [3], in [4], in assay [14], in assay [8] and in assay [9] was inactive.

In the case of `CC1=NN(c2ccc(C(=O)O)cc2)C(=O)C1`, the Potency entry in assay [1], in [2], in assay [6], in assay [11], in assay [15] and in assay [12] was “inactive” each time. Also, the compound was classed as inactive in assay [3], in assay [4], in assay [14], in assay [8] and in assay [9]. Also, the Potency in [13] is 68.6 µM (active).

As for `CC#N`, the Potency result in assay [1], in assay [6], in assay [10], in assay [11], in assay [15] and in assay [13] was “inactive” each time. The outcome in assay [3], in assay [4], in [14], in assay [8] and in assay [9] was inactive.

Take `OC/C(Br)=C(\Br)CO`: the Potency result in assay [1], in assay [2], in assay [6], in [7], in [10] and in [12] was “inactive” each time. The Potency entry in assay [13] is “inactive”. Further, the result in assay [3], in assay [4], in assay [5], in assay [8] and in assay [9] was inactive.

For the compound `OCC1CC=CCC1` (configuration not stated), the Potency result in assay [1], in [7], in assay [15] and in assay [12] was “inactive” in each case. Also, the outcome in [3], in assay [4], in assay [14], in assay [8] and in [9] was inactive.

`O=C(CCC1CCN(Cc2ccccc2)CC1)c1ccc2c(c1)NCCCC2`: the result in [3], in [4], in assay [14] and in assay [8] was inactive. Besides, the Potency result in assay [6], in [10], in assay [11] and in assay [12] was “inactive” each time.

On to `CC(C)=CC=O`, for which the Potency entry in assay [1], in [2], in assay [6], in assay [11], in [15] and in assay [12] was “inactive” throughout. Besides, the compound was called inactive in assay [3], in assay [4], in assay [14], in assay [8] and in [9].
